In PubChem BioAssay (NCI):
About 79,000 compounds went through this panel and 15% of them were active in at least one assay; those are over-represented in the sample as a whole. Calls of active or inactive are those of the source. Rule as the data show it: active = growth inhibition above about 70%; inactive = the rest.

What was measured:
[1] = NCI Yeast Anticancer Drug Screen. Data for the rad52 strain (AID 147);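 also: 0% = growth of vehicle-treated control cultures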; details: S. cerevisiae rad52 mutant growth inhibition, active compounds read high
How it was run: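 Genetically altered yeast (DNA damage repair defect) treated with compound; inhibition calculated relative to vehicle.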

[2] = NCI Yeast Anticancer Drug Screen. Data for the wt1 strain (AID 149);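 also: 0% = growth of vehicle-treated wt1 cultures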; details: S. cerevisiae wt1 strain (SPY 50644) growth inhibition, active compounds read high
How it was run: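 Vehicle-normalised growth inhibition; strain wt1; compound exposure.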

[3] = NCI Yeast Anticancer Drug Screen. Data for the rad50EPP+ strain (AID 151);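 also: 0% = growth of vehicle-treated control cultures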; details: S. cerevisiae rad50 mutant strain, active compounds read high
How it was run: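 Strain rad50EPP+; compound exposure; % growth inhibition vs vehicle.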

[4] = NCI Yeast Anticancer Drug Screen. Data for the mgt1 strain (AID 153); details: S. cerevisiae mgt1 mutant growth inhibition, active compounds read high
How it was run: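 Read-out: yeast growth inhibition vs vehicle control. Strain mgt1, drawn from a panel altered in DNA damage repair or cell cycle control.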

[5] = NCI Yeast Anticancer Drug Screen. Data for the rad50 strain (AID 155);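 also: 0% = growth of vehicle-only cultures of the same strain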; details: S. cerevisiae rad50 strain growth inhibition, active compounds read high
How it was run: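 A DNA repair-deficient yeast mutant serves as the test organism; compound-induced growth inhibition is calculated against vehicle-treated cells.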

[6] = NCI Yeast Anticancer Drug Screen. Data for the mec2-1 strain (AID 157); details: S. cerevisiae mec2-1 strain, active compounds read high
How it was run: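 Cells of the genetically defined mec2-1 yeast strain are incubated with test compound. Inhibition of growth is calculated against vehicle-treated controls.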

[7] = NCI Yeast Anticancer Drug Screen. Data for the sgs1 mgt1 strain (AID 161);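 also: 0% = growth of cultures given vehicle only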; details: S. cerevisiae sgs1 mgt1 strain, active compounds read high
How it was run: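 Read-out: growth inhibition vs vehicle controls. Cells: mutant yeast strain deficient in DNA damage repair.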

[8] = NCI Yeast Anticancer Drug Screen. Data for the CLN2oe strain (AID 163);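 also: 0% = growth of vehicle-only control cultures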; details: S. cerevisiae CLN2oe strain, active compounds read high
How it was run: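 Strain altered in cell-cycle control, incubated with compound; growth compared to solvent-treated controls.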

[9] = NCI Yeast Anticancer Drug Screen. Data for the cln2 rad14 strain (AID 165);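 also: 0% = growth equal to vehicle treated cultures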; details: S. cerevisiae cln2 rad14 strain, active compounds read high
How it was run: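 The screen exposed genetically defined yeast (cln2 rad14) to test compounds and scored growth inhibition relative to vehicle-treated controls.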

[10] = NCI Yeast Anticancer Drug Screen. Data for the bub3 strain (AID 167); details: S. cerevisiae bub3 mutant strain, active compounds read high
How it was run: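 Inhibition values come from growth of compound-treated mutant yeast normalised to vehicle-treated controls.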

[11] = NCI Yeast Anticancer Drug Screen. Data for the wt2 strain (AID 169);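 also: 0% = growth of vehicle-treated yeast cultures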; details: S. cerevisiae wt2 strain growth inhibition, active compounds read high
How it was run: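 Steps: yeast strain treated with compound; growth recorded; inhibition calculated relative to cultures given vehicle alone.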

[12] = NCI Yeast Anticancer Drug Screen. Data for the mlh1 strain (AID 171);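 also: 0% = growth of vehicle-treated control cultures of the same strain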; details: S. cerevisiae mlh1 strain growth inhibition, active compounds read high
How it was run: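 Yeast screen: mutant strain plus compound, growth scored against vehicle control wells.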

[13] = NCI Yeast Anticancer Drug Screen. Data for the sgs1 strain (AID 173);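 also: 0% = growth of vehicle-only control cultures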; details: S. cerevisiae sgs1 mutant, active compounds read high
How it was run: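 Inhibition of yeast growth served as the measure. The mutant strain was treated with each compound, and growth was normalised to cultures receiving vehicle alone.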

[14] = NCI Yeast Anticancer Drug Screen. Data for the mlh1 rad18 strain (AID 175); details: S. cerevisiae mlh1 rad18 strain growth inhibition, active compounds read high
How it was run: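 Compound-treated yeast growth, normalised to vehicle controls. Strain bears defined DNA repair mutations.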

[15] = NCI Yeast Anticancer Drug Screen. Data for the rad18 strain (AID 177); details: S. cerevisiae rad18 mutant growth inhibition, active compounds read high
How it was run: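 Inhibition values reflect reduced yeast growth compared with vehicle-treated controls, using a strain engineered with a DNA damage repair defect.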

[16] = at 5.0 µM (retest, dose inferred, filed as 0.5)
[17] = at 50.0 µM (retest, dose inferred, filed as 5.0)

Measured: growth inhibition

CC(C)(CN1CCCCC1)C(=O)/C=C/c1c(Cl)cccc1Cl
active: [1]; at 33.0 µM 98% | [1]; at 100.0 µM 98% | [2]; at 33.0 µM 93% | [2]; at 100.0 µM 97% | [4]; at 11.0 µM 81% | [4]; at 33.0 µM 98% | [4]; at 100.0 µM 99% | [5]; at 33.0 µM 97% | [5]; [17] 99% | [5]; at 50.0 µM 75.8% | [5]; at 100.0 µM 97% | [6]; at 33.0 µM 94% | [6]; [17] 97% | [6]; at 50.0 µM 83.9% | [6]; at 100.0 µM 97% | [7]; [17] 98% | [7]; at 50.0 µM 86.9% | [8]; at 11.0 µM 79% | [8]; at 33.0 µM 93% | [8]; at 100.0 µM 98% | [9]; [17] 99% | [9]; at 50.0 µM 86.4% | [10]; at 11.0 µM 91% | [10]; at 33.0 µM 98% | [10]; [17] 99% | [10]; at 50.0 µM 88.8% | [10]; at 100.0 µM 98% | [11]; at 11.0 µM 71% | [11]; at 33.0 µM 98% | [11]; at 100.0 µM 98% | [12]; at 33.0 µM 90% | [12]; at 100.0 µM 97% | [13]; at 11.0 µM 73% | [13]; at 33.0 µM 98% | [13]; at 100.0 µM 98% | [14]; [17] 98% | [14]; at 50.0 µM 87.7% | [15]; at 11.0 µM 89% | [15]; at 33.0 µM 98% | [15]; at 100.0 µM 98%
inactive: [1]; at 1.2 µM 12% | [1]; at 3.7 µM 35% | [1]; at 11.0 µM 68% | [2]; at 1.2 µM 10% | [2]; at 3.7 µM 15% | [2]; at 11.0 µM 32% | [3]; at 1.2 µM -2% | [3]; at 3.7 µM 0% | [3]; at 11.0 µM 22% | [3]; at 33.0 µM 50% | [3]; at 100.0 µM 47% | [4]; at 1.2 µM 10% | [4]; at 3.7 µM 37% | [5]; at 1.2 µM 11% | [5]; at 3.7 µM 29% | [5]; [16] 2% | [5]; at 11.0 µM 67% | [6]; at 1.2 µM 16% | [6]; at 3.7 µM 20% | [6]; [16] 14% | [6]; at 11.0 µM 51% | [7]; [16] 21% | [8]; at 1.2 µM 30% | [8]; at 3.7 µM 54% | [9]; [16] 55% | [10]; at 1.2 µM 27% | [10]; at 3.7 µM 49% | [10]; [16] 9% | [11]; at 1.2 µM 19% | [11]; at 3.7 µM 28% | [12]; at 1.2 µM 1% | [12]; at 3.7 µM 14% | [12]; at 11.0 µM 38% | [13]; at 1.2 µM 0% | [13]; at 3.7 µM 38% | [14]; [16] 30% | [15]; at 1.2 µM 31% | [15]; at 3.7 µM 57%

CO[C@@]1([C@@H](Cl)c2ccccc2)C(=O)N(C)/C(=C\c2ccccc2)C(=O)N1C
inactive: [1]; at 1.2 µM 0% | [1]; at 3.7 µM 1% | [1]; at 11.0 µM 3% | [1]; at 33.0 µM 7% | [1]; at 100.0 µM 8% | [2]; at 1.2 µM 0% | [2]; at 3.7 µM 0% | [2]; at 11.0 µM -2% | [2]; at 33.0 µM -1% | [2]; at 100.0 µM -1% | [3]; at 1.2 µM -1% | [3]; at 3.7 µM -3% | [3]; at 11.0 µM -6% | [3]; at 33.0 µM 0% | [3]; at 100.0 µM 5% | [4]; at 1.2 µM -1% | [4]; at 3.7 µM -1% | [4]; at 11.0 µM -1% | [4]; at 33.0 µM 39% | [4]; at 100.0 µM 50% | [5]; at 1.2 µM 2% | [5]; at 3.7 µM 6% | [5]; [16] -12% | [5]; at 11.0 µM 9% | [5]; at 33.0 µM 11% | [5]; [17] 14% | [5]; at 50.0 µM -7.3% | [5]; at 100.0 µM 15% | [6]; at 1.2 µM -3% | [6]; at 3.7 µM -1% | [6]; [16] -2% | [6]; at 11.0 µM 0% | [6]; at 33.0 µM 4% | [6]; [17] 4% | [6]; at 50.0 µM 11% | [6]; at 100.0 µM 8% | [7]; [16] -13% | [7]; at 50.0 µM 43.6% | [8]; at 1.2 µM -1% | [8]; at 3.7 µM 0% | [8]; at 11.0 µM -1% | [8]; at 33.0 µM 5% | [8]; at 100.0 µM 7% | [9]; [16] -8% | [9]; [17] 15% | [9]; at 50.0 µM 36.1% | [10]; at 1.2 µM -1% | [10]; at 3.7 µM -3% | [10]; [16] -11% | [10]; at 11.0 µM 0% | [10]; at 33.0 µM 10% | [10]; [17] 20% | [10]; at 50.0 µM -6.35% | [10]; at 100.0 µM 19% | [11]; at 1.2 µM 2% | [11]; at 3.7 µM 0% | [11]; at 11.0 µM -1% | [11]; at 33.0 µM 48% | [12]; at 1.2 µM 0% | [12]; at 3.7 µM -2% | [12]; at 11.0 µM -1% | [12]; at 33.0 µM 9% | [12]; at 100.0 µM 67% | [13]; at 1.2 µM -2% | [13]; at 3.7 µM -3% | [13]; at 11.0 µM -1% | [13]; at 33.0 µM 35% | [14]; [16] -10% | [14]; [17] 10% | [14]; at 50.0 µM 9%
active: [7]; [17] 96% | [11]; at 100.0 µM 79% | [13]; at 100.0 µM 82%
